From PubChem BioAssay (NCATS)
Records with an inconclusive call do not appear. Active and inactive are the calls of the source. Calls follow the shape of the dose curve; as a rule, active = well fitted inhibition curve with a large enough effect; inconclusive = small, poorly fitted or top-dose-only effect; inactive = flat fitted curve, though single readings scatter.

Assay: qHTS to identify inhibitors of the type 1 interferon - major histocompatibility complex class I in skeletal muscle: primary screen against the NCATS LOPAC collection (AID 1347405);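 also: lytic HiBiT luminescence reporting HLA-B protein level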
Details: iHSKM muscle cells, IFN-b-induced MHC-I HiBiT luminescence, 24 h; series mostly up to 45.9 µM; activity change, negative = inhibition: at the top concentration
In short: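 CRISPR-engineered immortalized human myoblasts (C25cl48) with HiBiT fused to endogenous HLA-B*08:01, stimulated with 4 ng/ml IFN-beta. LOPAC compounds tested as a 7-point 1:4.3 titration (top 46 uM final), 24 h at 37 C; lytic HiBiT luminescence read.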
% is scaled to controls: 0 for no effect and ±100 for the full control effect.

Compound | activity change, negative = inhibition
CCNC(=O)[C@H]1O[C@@H](n2cnc3c(N)nc(NCCc4ccc(CCC(=O)O)cc4)nc32)[C@H](O)C1O (stereo partly specified) | -14.7% (inactive)
CC1OC1P(=O)(O)O (stereo unspecified) | -1.87% (inactive)
COc1cccc(OC)c1OCCNCC1COc2ccccc2O1 (stereo unspecified) | -12.1% (inactive)
CN1CCc2cc(NC(=O)Nc3cccnc3)ccc21 | -3.23% (inactive)
NCCSSCCN | -8.62% (inactive)
NC[C@H]1O[C@@H](n2cnc3c(N)ncnc32)[C@H](O)[C@@H]1O | -8.65% (inactive)
Cc1cc(NC(=O)Nc2ccc3c(ccn3C)c2)sn1 | -4.57% (inactive)
Nc1nc(Nc2ccccc2)nc2c1ncn2[C@@H]1O[C@H](CO)[C@@H](O)[C@H]1O | -7.94% (inactive)
CCCCCCCCCCCCCCCC(=O)OC(CC(=O)O)C[N+](C)(C)C (stereo unspecified) | -29.9% (inactive)
CN1CCc2ccccc2Cc2[nH]c3ccccc3c2CC1 | -26.7% (inactive)
COc1ccc(Br)cc1S(=O)(=O)NC(=O)/C=C/c1ccccc1Cc1ccc2ccccc2c1 | -15.4% (inactive)
O=C1NC(O)=NC1(c1ccccc1)c1ccccc1 | -15.5% (inactive)
CSc1nc(N)c2ncn([C@@H]3O[C@H](COP(=O)(O)OP(=O)(O)OP(=O)(O)O)[C@@H](O)[C@H]3O)c2n1 | 1.18% (inactive)
C[C@@H](CN1CCC(Cc2ccccc2)CC1)[C@@H](O)c1ccc(O)cc1 | 2.32% (inactive)
O=c1cc(-c2ccccc2)oc2c(O)c(O)ccc12 | -25.1% (inactive)
CCCN(CC1CC1)c1nc(C)nc(Nc2c(Cl)cc(Cl)cc2Cl)c1Cl | -10.6% (inactive)
O=[N+]([O-])c1ccc(CSc2ncnc3c2ncn3[C@@H]2O[C@H](CO)[C@@H](O)[C@H]2O)cc1 | -3.79% (inactive)
O=C1/C(=C/c2ccsc2)CC/C1=C\c1cccs1 | 0.674% (inactive)

Compound | activity change, negative = inhibition
OC[C@H]1O[C@@H](n2cnc3c(NC4CCCCC4)ncnc32)[C@H](O)[C@@H]1O | -13.5% (inactive)
CS(=O)(=O)c1ccc(-n2nc(C(F)(F)F)cc2-c2ccc(F)cc2)cc1 | -9.38% (inactive)
O=c1[nH]c2cc([N+](=O)[O-])c([N+](=O)[O-])cc2[nH]c1=O | -0.832% (inactive)
Nc1nc(Cl)nc2c1ncn2[C@@H]1O[C@H](COP(=O)(O)OP(=O)(O)OP(=O)(O)O)[C@@H](O)[C@H]1O | -19.4% (inactive)
O=C(O)c1cc(=O)c2c(Cl)cc(Cl)cc2[nH]1 | -10.1% (inactive)
Clc1ccc(N2CCN(Cc3c[nH]c4ncccc34)CC2)cc1 | -17.8% (inactive)
CCCC(CCC)C(=O)OC1CC2CCC(C1)[N+]2(C)C (stereo unspecified) | -12.5% (inactive)
NC(=O)C1=CN(C2OC(COP(=O)(O)OP(=O)(O)OC[C@H]3O[C@@H](n4cnc5c(N)ncnc54)[C@H](OP(=O)(O)O)[C@@H]3O)C(O)C2O)C=CC1 (stereo partly specified) | 1.87% (inactive)
Cn1c(=O)c2[nH]c(-c3ccccc3)nc2n(C)c1=O | -4.75% (inactive)
CCCCCCCC/C=C\CCCCCCCC(=O)NCCO | -3.75% (inactive)
Fc1cccc(/C=N/N=C/c2cccc(F)c2)c1 | 11.3% (inactive)
N.N.N.N.N.N.N.N.N.N.N.N.N.N.O.O.[Ru+4].[Ru+5].[Ru+5] | -17.1% (inactive)
O=Nc1ccc2oc(=O)ccc2c1 | -2.87% (inactive)
CCN(CC)c1ncnc2c1ncn2[C@@H]1O[C@H](COP(=O)(O)OP(=O)(O)C(Br)(Br)P(=O)(O)O)[C@@H](O)[C@H]1O | -6.08% (inactive)
Nc1nc2c(ncn2[C@@H]2O[C@H](CO)[C@@H](O)[C@@H]2O)c(=O)[nH]1 | -7.41% (inactive)
Nc1nc(Cl)nc2c1ncn2[C@@H]1O[C@H](CO)[C@@H](O)[C@H]1O | -16.5% (inactive)
CO[C@H]1O[C@@H]2O[C@]3(C)CC[C@@H]4[C@@H](C)CC[C@H]([C@H]1C)[C@]24OO3 | -0.0711% (inactive)
CNCC[C@H](Oc1ccc(C(F)(F)F)cc1)c1ccccc1 | -6.11% (inactive)
